Only some compounds are listed: those with a hit (about 2.6% of all), similar ones and a draw of the others.
PAFAH1B3 inh – PAFAH1B3 enzyme inhibitors, primary screen, biochemical, fluorescence polarization, human; Platelet-activating factor acetylhydrolase IB subunit alpha1 (Homo sapiens), Q15102; recombinant PAFAH1B3, FP-rhodamine probe; inhibition, % at 3.39 µM; actives 0.28% (n = 340,000); AID 492972, 2010;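 active means inhibition above the screen-wide average of all tested compounds plus 3 SD, cut at about 25% in these data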
PKA-R2B activ – activators of PKA-R2B holoenzyme, primary screen, biochemical, fluorescence polarization, Cy5-IP20, human; cAMP-dependent protein kinase catalytic subunit beta (Homo sapiens) + cAMP-dependent …; PKA-R2B holoenzyme dissociation; R2B truncated from residue 108, S112A mutant; 0% DMSO only, 100% 113 µM cGMP; activation, % at 11.4 µM; actives 0.079% (n = 340,000); AID 504700, 2011;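 active means activation above a cutoff set at the mean over all compounds plus 3 SD, cut at about 18% in these data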;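 further: higher means more holoenzyme dissociation and a rise in polarization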
Target sequence (P31323 whole entry, looked up, other chains not shown, the tested form may be a part): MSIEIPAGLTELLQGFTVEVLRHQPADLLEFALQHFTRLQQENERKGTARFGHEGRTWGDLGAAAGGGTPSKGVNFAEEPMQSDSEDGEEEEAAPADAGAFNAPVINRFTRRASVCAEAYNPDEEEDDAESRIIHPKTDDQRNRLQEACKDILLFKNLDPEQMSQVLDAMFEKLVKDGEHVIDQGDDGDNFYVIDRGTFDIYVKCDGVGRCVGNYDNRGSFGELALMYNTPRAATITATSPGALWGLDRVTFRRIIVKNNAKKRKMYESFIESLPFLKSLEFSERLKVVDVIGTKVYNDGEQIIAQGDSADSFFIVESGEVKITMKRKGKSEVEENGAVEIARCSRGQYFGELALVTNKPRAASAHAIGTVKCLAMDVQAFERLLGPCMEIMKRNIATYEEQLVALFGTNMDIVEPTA
pPAFAH inh – pPAFAH enzyme inhibitors, primary screen, biochemical, fluorescence polarization, human | Platelet-activating factor acetylhydrolase (Homo sapiens), Q13093 | inhibition, % at 3.39 µM | actives 1.5% (n = 330,000) | recombinant pPAFAH, FP-rhodamine probe fluorescence polarization | AID 463082, 2010;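 active means inhibition above the mean inhibition across the screen plus 3 SD, cut at about 25% in these data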;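 further: inhibitors block binding of the rhodamine activity-based probe so polarization drops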
PAFAH2 FP inh – PAFAH2 enzyme inhibitors, primary screen, biochemical, fluorescence polarization, human. Platelet-activating factor acetylhydrolase 2, cytoplasmic (Homo sapiens), Q99487. recombinant PAFAH2, FP-rhodamine activity probe. inhibition, % at 3.39 µM. actives 0.99% (n = 340,000). AID 492956, 2010;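 active means inhibition above the mean over all tested compounds plus 3 SD, cut at about 30% in these data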;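 further: inhibitors block probe labeling of enzyme so polarization drops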
PKA-R1A activ – activators of PKA-R1A holoenzyme, primary screen, biochemical, fluorescence polarization, Cy5-IP20, bovine R1A, mouse PKAc | PKA-R1A dissociation; scaled: DMSO 0%, 113 µM cGMP 100% | activation, % at 11.4 µM | actives 0.083% (n = 340,000) | AID 504707, 2011;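 active means percent activation above the mean of all tested compounds plus 3 SD, cut at about 19% in these data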;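 further: higher means more PKAc released from R1A so a rise in polarization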
PAFAH1B2 inh – PAFAH1B2 enzyme inhibitors, primary screen, biochemical, fluorescence polarization, human; Platelet-activating factor acetylhydrolase IB subunit alpha2 (Homo sapiens), P68402; actives 1.2% (n = 340,000); inhibition, % at 3.39 µM; recombinant PAFAH1B2, FP-rhodamine activity probe;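 active means inhibition above the mean of all tested compounds plus 3 SD, cut at about 24% in these data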
A number is an active result; - = inactive; . = no result given.

SMILES	PAFAH1B3 inh	PKA-R2B activ	pPAFAH inh	PAFAH2 FP inh	PKA-R1A activ	PAFAH1B2 inh
O=C(NCc1ccc2c(c1)OCO2)c1ccc(CS(=O)(=O)Cc2cccc(Cl)c2)o1	-	-	25.0	-	-	-
CC(C)OCCCNC(=O)COCC(=O)Nc1ccc(OCCc2ccccc2)cc1	-	-	-	-	-	-
COc1ccc(NC(=O)CN(C)C(=O)Cc2c(C)nc3ccccc3c2C)cc1	-	-	27	-	-	-
Cc1coc2c1C(=O)C(=O)c1c-2ccc2c(C)cccc12	-	-	56.1	51.0	-	-
Cc1ccc(NS(=O)(=O)c2ccc(C(=O)N3CCC3)cc2)cc1	-	-	27.5	-	-	-
Cc1c(NC(=O)COC(=O)C23CC4CC(CC(Br)(C4)C2)C3)c(=O)n(-c2ccccc2)n1C	-	-	-	-	-	26
O=[N+]([O-])c1ccc(O)c(/C=N/Nc2nc3ccccc3[nH]2)c1	-	-	-	-	-	35
COc1cc(C(=O)/C=C/c2cccnc2)c([N+](=O)[O-])cc1OC	-	-	-	-	-	-
CCN1CC(CN(C)Cc2nc(-c3ccc(C(F)(F)F)cc3)oc2C)CC1=O (stereo not drawn)	-	-	30	-	-	-
NC(=O)C1CCN(C(=O)c2ccccc2SCC(=O)NCC2CCCCC2)CC1	-	-	-	-	-	-
CC1=C(CC(=O)c2ccc(Cl)cc2)C(=O)c2ccccc2C1=O	-	-	28.1	-	-	-
C=CCn1c(SCC(=O)c2ccc(O)c(O)c2)nnc1-c1ccc(OC)cc1	-	-	30	-	-	-
O=C(O)/C=C/C(=O)NC1CCCCC1	-	-	-	-	-	-
NC(=O)CCC(NS(=O)(=O)c1ccc(Cl)cc1)C(=O)NCc1ccc(Cl)cc1 (stereo not drawn)	-	-	-	-	-	24
N#Cc1c(NCCN)nc(-c2ccccc2)c2c1CCCC2	-	-	-	-	-	-
CCCCCCCCSc1nnc2[nH]c(=O)cc(N)n12	-	-	-	-	-	-
Cc1cc(C)n(CCN(C)C(=O)C2CCC(=O)N(CCc3cccc(F)c3)C2)n1 (stereo not drawn)	-	-	-	-	-	-
O=C(COC(=O)C12CC3CC(CC(Br)(C3)C1)C2)Nc1ccc2[nH]c(=O)[nH]c2c1	-	-	-	-	-	37
CCN(CC(=O)Nc1c(F)cccc1F)C(=O)c1ccc(S(=O)(=O)N(CC)c2ccccc2)cc1	-	-	.	-	-	-
COc1ccc(/C=C/C(=O)OCc2cc(=O)n3c(n2)sc2ccccc23)cc1	-	-	-	-	-	-
Cc1ccc(S(=O)(=O)NCCC(=O)Nc2ccc(Cl)c(Cl)c2)cc1	-	-	-	-	-	29
COc1ccc(NC(=O)C2CCCN(S(C)(=O)=O)C2)cc1Cl (stereo not drawn)	-	-	-	-	-	-
CCOc1ccc(Nc2nc(Cc3nnc(SCC(=O)O)o3)cs2)cc1	-	-	28	-	-	-
c1ccc(COCCC2CO2)cc1 (stereo not drawn)	.	.	-	.	.	.
COc1ccc(N2CCN(C(=O)c3cn(CC4CCCCC4)nn3)CC2)cc1	-	-	28	-	-	-
FC(F)(F)c1nc2cc3nc4ccccc4[nH]c3cc2n1	-	-	31	-	-	-
CCCCCCC[C@@H](C/C=C/CCC(=O)N(C)C/C(=C/Cl)C/C(=C\C(=O)N1CC(OC)=CC1=O)OC)OC	-	-	28	-	-	-
N#CCN1C(=O)C(=O)N(Cc2cccc(Cl)c2)C1=O	-	-	-	-	-	-
CCOC(=O)Cn1c(=O)oc2cc(S(=O)(=O)NCCc3ccc(C)cc3)ccc21	-	-	29	-	-	-
COC(=O)N/N=C/c1cc(N=Nc2ccccc2)ccc1O	-	-	-	-	-	-

Bioassay records: PubChem BioAssay, The Scripps Research Institute Molecular Screening Center
